# Tests used:
# Assay in all cases: PBM; 200 nM protein, PBS
# Details in all cases: dsDNA, one strand shown
# HESX1 [1] = target: HESX1 (Homo sapiens, UniProt Q9UBX0 95-180, R165K)
# HESX1 [2] = target: HESX1 (Homo sapiens, UniProt Q9UBX0 95-180)
# HESX1 [3] = target: HESX1 (Homo sapiens, UniProt Q9UBX0 95-180, R109Q)
# VAX1 [4] = target: VAX1 (Homo sapiens, UniProt Q5SQQ9 86-172)
# HESX1 [5] = target: HESX1 (Homo sapiens, UniProt Q9UBX0 95-180, P111T)
# HESX1 [6] = target: HESX1 (Homo sapiens, UniProt Q9UBX0 95-180, F115L)
# VAX1 [7] = target: VAX1 (Homo sapiens, UniProt Q5SQQ9 86-172, T142I)
# VAX1 [8] = target: VAX1 (Homo sapiens, UniProt Q5SQQ9 86-172, K157R)
# PROP1 [9] = target: PROP1 (Homo sapiens, UniProt O75360 56-141)
# PROP1 [10] = target: PROP1 (Homo sapiens, UniProt O75360 56-141, R99H)
# PROP1 [11] = target: PROP1 (Homo sapiens, UniProt O75360 56-141, F88S)
# ALX3 [12] = target: ALX3 (Homo sapiens, UniProt O95076 139-225, N203Q)
# ALX3 [13] = target: ALX3 (Homo sapiens, UniProt O95076 139-225)
# ALX3 [14] = target: ALX3 (Homo sapiens, UniProt O95076 139-225, L168Q)
# ALX3 [15] = target: ALX3 (Homo sapiens, UniProt O95076 139-225, L168V)
# ALX3 [16] = target: ALX3 (Homo sapiens, UniProt O95076 139-225, N203S)
# ALX3 (Homo sapiens, UniProt O95076 139-225, N203S), sequence (O95076 139-225 N203S): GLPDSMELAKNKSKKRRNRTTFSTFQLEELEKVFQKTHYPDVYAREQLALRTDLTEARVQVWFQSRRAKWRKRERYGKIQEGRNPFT
# HESX1 (Homo sapiens, UniProt Q9UBX0 95-180, P111T), sequence (Q9UBX0 95-180 P111T): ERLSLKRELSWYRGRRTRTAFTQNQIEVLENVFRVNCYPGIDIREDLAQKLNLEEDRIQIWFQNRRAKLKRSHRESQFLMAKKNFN
# HESX1 (Homo sapiens, UniProt Q9UBX0 95-180, R109Q), sequence (Q9UBX0 95-180 R109Q): as the sequence (Q9UBX0 95-180 P111T) above, with R15Q, T17P counted along it
# HESX1 (Homo sapiens, UniProt Q9UBX0 95-180), sequence (Q9UBX0 95-180): as the sequence (Q9UBX0 95-180 P111T) above, with T17P counted along it
# HESX1 (Homo sapiens, UniProt Q9UBX0 95-180, R165K), sequence (Q9UBX0 95-180 R165K): as the sequence (Q9UBX0 95-180 P111T) above, with T17P, R71K counted along it
# HESX1 (Homo sapiens, UniProt Q9UBX0 95-180, F115L), sequence (Q9UBX0 95-180 F115L): as the sequence (Q9UBX0 95-180 P111T) above, with T17P, F21L counted along it
# PROP1 (Homo sapiens, UniProt O75360 56-141), sequence (O75360 56-141): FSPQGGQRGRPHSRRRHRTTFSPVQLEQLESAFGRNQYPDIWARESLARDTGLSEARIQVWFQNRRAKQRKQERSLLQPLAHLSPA
# VAX1 (Homo sapiens, UniProt Q5SQQ9 86-172, T142I), sequence (Q5SQQ9 86-172 T142I): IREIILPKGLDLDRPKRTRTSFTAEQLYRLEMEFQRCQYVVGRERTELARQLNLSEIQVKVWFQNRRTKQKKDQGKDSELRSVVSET
# VAX1 (Homo sapiens, UniProt Q5SQQ9 86-172), sequence (Q5SQQ9 86-172): as the sequence (Q5SQQ9 86-172 T142I) above, with I57T counted along it
# VAX1 (Homo sapiens, UniProt Q5SQQ9 86-172, K157R), sequence (Q5SQQ9 86-172 K157R): as the sequence (Q5SQQ9 86-172 T142I) above, with I57T, K72R counted along it
# PROP1 (Homo sapiens, UniProt O75360 56-141, F88S), sequence (O75360 56-141 F88S): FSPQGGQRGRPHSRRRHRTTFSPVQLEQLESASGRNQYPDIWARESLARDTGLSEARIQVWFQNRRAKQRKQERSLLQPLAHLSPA
# PROP1 (Homo sapiens, UniProt O75360 56-141, R99H), sequence (O75360 56-141 R99H): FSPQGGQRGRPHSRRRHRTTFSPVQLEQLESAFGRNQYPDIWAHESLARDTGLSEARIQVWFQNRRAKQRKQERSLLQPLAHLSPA
# ALX3 (Homo sapiens, UniProt O95076 139-225, L168V), sequence (O95076 139-225 L168V): as the sequence (O95076 139-225 N203S) above, with L30V, S65N counted along it
# ALX3 (Homo sapiens, UniProt O95076 139-225, L168Q), sequence (O95076 139-225 L168Q): as the sequence (O95076 139-225 N203S) above, with L30Q, S65N counted along it
# ALX3 (Homo sapiens, UniProt O95076 139-225, N203Q), sequence (O95076 139-225 N203Q): as the sequence (O95076 139-225 N203S) above, with S65Q counted along it
# ALX3 (Homo sapiens, UniProt O95076 139-225), sequence (O95076 139-225): as the sequence (O95076 139-225 N203S) above, with S65N counted along it
sequence,measurement,setting,value
ACAGCGCG,binding signal,HESX1 [1],"6.46 upbm affinity estimate (log intensity, higher = more binding, comparable within an allelic series)"
same,binding signal,HESX1 [2],"6.41 upbm affinity estimate (log intensity, higher = more binding, comparable within an allelic series)"
same,binding signal,HESX1 [3],"6.49 upbm affinity estimate (log intensity, higher = more binding, comparable within an allelic series)"
same,binding signal,VAX1 [4],"7.27 upbm affinity estimate (log intensity, higher = more binding, comparable within an allelic series)"
same,binding signal,HESX1 [5],"6.48 upbm affinity estimate (log intensity, higher = more binding, comparable within an allelic series)"
same,binding signal,HESX1 [6],"6.44 upbm affinity estimate (log intensity, higher = more binding, comparable within an allelic series)"
same,binding signal,VAX1 [7],"7.28 upbm affinity estimate (log intensity, higher = more binding, comparable within an allelic series)"
same,binding signal,VAX1 [8],"7.22 upbm affinity estimate (log intensity, higher = more binding, comparable within an allelic series)"
AGTCGCGC,binding signal,HESX1 [1],"6.38 upbm affinity estimate (log intensity, higher = more binding, comparable within an allelic series)"
same,binding signal,HESX1 [2],"6.32 upbm affinity estimate (log intensity, higher = more binding, comparable within an allelic series)"
same,binding signal,HESX1 [3],"6.51 upbm affinity estimate (log intensity, higher = more binding, comparable within an allelic series)"
same,binding signal,VAX1 [4],"7.29 upbm affinity estimate (log intensity, higher = more binding, comparable within an allelic series)"
same,binding signal,HESX1 [5],"6.45 upbm affinity estimate (log intensity, higher = more binding, comparable within an allelic series)"
same,binding signal,HESX1 [6],"6.58 upbm affinity estimate (log intensity, higher = more binding, comparable within an allelic series)"
same,binding signal,VAX1 [7],"7.12 upbm affinity estimate (log intensity, higher = more binding, comparable within an allelic series)"
same,binding signal,VAX1 [8],"7.18 upbm affinity estimate (log intensity, higher = more binding, comparable within an allelic series)"
ACGCCTAC,binding signal,HESX1 [1],"6.48 upbm affinity estimate (log intensity, higher = more binding, comparable within an allelic series)"
same,binding signal,HESX1 [2],"6.44 upbm affinity estimate (log intensity, higher = more binding, comparable within an allelic series)"
same,binding signal,HESX1 [3],"6.44 upbm affinity estimate (log intensity, higher = more binding, comparable within an allelic series)"
same,binding signal,HESX1 [5],"6.5 upbm affinity estimate (log intensity, higher = more binding, comparable within an allelic series)"
same,binding signal,HESX1 [6],"6.46 upbm affinity estimate (log intensity, higher = more binding, comparable within an allelic series)"
CAATATCG,binding signal,HESX1 [1],"7.31 upbm affinity estimate (log intensity, higher = more binding, comparable within an allelic series)"
same,binding signal,HESX1 [2],"7.37 upbm affinity estimate (log intensity, higher = more binding, comparable within an allelic series)"
same,binding signal,HESX1 [3],"7.14 upbm affinity estimate (log intensity, higher = more binding, comparable within an allelic series)"
same,binding signal,HESX1 [5],"7.2 upbm affinity estimate (log intensity, higher = more binding, comparable within an allelic series)"
CGTGCCAC,binding signal,HESX1 [1],"6.27 upbm affinity estimate (log intensity, higher = more binding, comparable within an allelic series)"
same,binding signal,HESX1 [2],"6.24 upbm affinity estimate (log intensity, higher = more binding, comparable within an allelic series)"
same,binding signal,HESX1 [3],"6.45 upbm affinity estimate (log intensity, higher = more binding, comparable within an allelic series)"
same,binding signal,HESX1 [5],"6.56 upbm affinity estimate (log intensity, higher = more binding, comparable within an allelic series)"
same,binding signal,HESX1 [6],"6.43 upbm affinity estimate (log intensity, higher = more binding, comparable within an allelic series)"
GAAGGAGC,binding signal,HESX1 [1],"6.42 upbm affinity estimate (log intensity, higher = more binding, comparable within an allelic series)"
same,binding signal,HESX1 [2],"6.37 upbm affinity estimate (log intensity, higher = more binding, comparable within an allelic series)"
same,binding signal,PROP1 [9],"6.66 upbm affinity estimate (log intensity, higher = more binding, comparable within an allelic series)"
same,binding signal,HESX1 [3],"6.46 upbm affinity estimate (log intensity, higher = more binding, comparable within an allelic series)"
same,binding signal,PROP1 [10],"6.54 upbm affinity estimate (log intensity, higher = more binding, comparable within an allelic series)"
same,binding signal,HESX1 [5],"6.42 upbm affinity estimate (log intensity, higher = more binding, comparable within an allelic series)"
same,binding signal,PROP1 [11],"6.62 upbm affinity estimate (log intensity, higher = more binding, comparable within an allelic series)"
same,binding signal,HESX1 [6],"6.55 upbm affinity estimate (log intensity, higher = more binding, comparable within an allelic series)"
CACCCCCC,binding signal,HESX1 [1],"6.39 upbm affinity estimate (log intensity, higher = more binding, comparable within an allelic series)"
same,binding signal,HESX1 [2],"6.4 upbm affinity estimate (log intensity, higher = more binding, comparable within an allelic series)"
same,binding signal,ALX3 [12],"7.67 upbm affinity estimate (log intensity, higher = more binding, comparable within an allelic series)"
same,binding signal,ALX3 [13],"7.7 upbm affinity estimate (log intensity, higher = more binding, comparable within an allelic series)"
same,binding signal,PROP1 [9],"6.46 upbm affinity estimate (log intensity, higher = more binding, comparable within an allelic series)"
same,binding signal,HESX1 [3],"6.54 upbm affinity estimate (log intensity, higher = more binding, comparable within an allelic series)"
same,binding signal,PROP1 [10],"6.42 upbm affinity estimate (log intensity, higher = more binding, comparable within an allelic series)"
same,binding signal,ALX3 [14],"7.45 upbm affinity estimate (log intensity, higher = more binding, comparable within an allelic series)"
same,binding signal,HESX1 [5],"6.38 upbm affinity estimate (log intensity, higher = more binding, comparable within an allelic series)"
same,binding signal,ALX3 [15],"7.59 upbm affinity estimate (log intensity, higher = more binding, comparable within an allelic series)"
same,binding signal,PROP1 [11],"6 upbm affinity estimate (log intensity, higher = more binding, comparable within an allelic series)"
same,binding signal,HESX1 [6],"6.45 upbm affinity estimate (log intensity, higher = more binding, comparable within an allelic series)"
same,binding signal,ALX3 [16],"7.71 upbm affinity estimate (log intensity, higher = more binding, comparable within an allelic series)"
